# Source: PubChem BioAssay
# NRP1-CendR mod: modulators of CendR peptide binding to NRP-1, primary screen, biochemical, fluorescence polarization, uHTS; FAM-RPARPAR peptide binding to NRP-1; inhibition, % at 25 µM; Neuropilin-1 (Homo sapiens), O14786; hit rate 0.85% among 360,000;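 active = inhibition or corrected inhibition above about 18%, plus a signal ratio from 0.5 to 1.5, limit read from the data, passing the limit was not always enough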
# ABCB6 inh MLPCN: ABCB6 transporter inhibitors, primary screen, K562-ABCB6 cells, flow cytometry, MLPCN library | AID 602162, 2011 | K562-ABCB6 porphyrin accumulation, 1 h; stronger effect = lower value | ATP-binding cassette sub-family B member 6 (Homo sapiens), Q9NP58 | hit rate 0.19% among 360,000 | fluorescence ratio to DMSO, % at 10 µM;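 active = fluorescence ratio to DMSO below 75%, the collection mean minus 3 SD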;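 note: signal is porphyrin accumulated inside mitochondria; 100% equals median channel fluorescence of DMSO control wells; lower ratio means ABCB6 inhibition with less porphyrin fluorescence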
# INS-1E GSIS act: GLuc luminescence reporter in INS-1E cells, primary screen for activators of glucose-dependent secretion of insulin; INS-1E GLuc reporter insulin secretion, 2-3 h; activation, % at 16.6 µM; hit rate 0.61% among 370,000; AID 743287, 2014;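 active = lowest replicate activation of at least 40%, so every replicate reaches that level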;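 note: 0% = median of neutral control wells and 100% = median of IBMX positive control wells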
# ARNT TACC3 PPI: disruptors of ARNT/TACC3 protein interaction, primary screen, biochemical, AlphaScreen, single concentration. Transforming acidic coiled-coil-containing protein 3 (Homo sapiens), Q9Y6A5. AlphaScreen His-ARNT PAS-B/GST-TACC3 binding, luminescence; TACC3 fragment carries E629A point mutation. inhibition, % at 9.99 µM. hit rate 0.66% among 390,000;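 active = mean inhibition of replicates at least 50% and at least half of replicates each reaching 50%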;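 note: 0% = complete ARNT plus TACC3 wells and 100% = ARNT alone without TACC3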
# hiPSC survival: enhancers of single-cell hiPSC survival, primary screen, ATPlite luminescence; 100% = ROCK inhibitor wells, 0% = DMSO; survival enhancement, % at 20 µM; hit rate 0.044% among 360,000; AID 602274, 2012; in the data active = survival enhancement above about 18%;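 note: cells exposed to compounds for 16 hours before the ATP read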
# An asterisk follows results filed as active; nt = no result shown; ! = a repeat was not active. The list is not random: actives were taken first. Their share in the collection is about 1.8%.
SMILES,NRP1-CendR mod,ABCB6 inh MLPCN,INS-1E GSIS act,ARNT TACC3 PPI,hiPSC survival
COc1ccc2c3c([nH]c2c1)[C@H](CO)N(C(=O)CN(C)C)CC31CN(Cc2ccccc2)C1,nt,nt,14,nt,nt
CCOC(=O)C[C@H]1c2cc(C(F)(F)F)ccc2S(=O)(=O)N1C(C)C,34*,93,30,-4,1
CC(C)NC(=O)N(C)C[C@@H]1Oc2ccc(N(C)C)cc2CC(=O)N(C)C[C@@H]1C,nt,nt,14,nt,nt
CCOc1c2ccc(C(=O)NCc3ccc4c(c3)OCO4)cc2nn1CCOC,18*,96,-7,-9,2
C[C@@H]1CN([C@@H](C)CO)C(=O)Cc2cc(NC(=O)CCCN(C)C)ccc2O[C@@H]1CN(C)S(=O)(=O)c1cccs1,nt,nt,16,10,nt
O=S(=O)(c1ccc(F)cc1)N1CC[C@@H]2[C@H](CO)Nc3ccc(C#CC4CCCCC4)cc3[C@@H]21,nt,nt,17,nt,nt
COc1ccc(-c2cc(C(F)(F)F)nc(SCC(=O)NCCN3CCOCC3)n2)cc1OC,31*,98,14,-10,2
O=C(CCN1CCCCC1)N[C@H]1CC[C@@H](CCNS(=O)(=O)c2ccccc2)O[C@H]1CO,nt,nt,17,nt,nt
CCCNC(=O)Cn1sc2nc(C)cc(C)c2c1=O,-4,94,94*,-12,0
O=C(CCl)Nc1cccc(Oc2cnccn2)c1,11,7.0*,-5,-1,-1
Cc1ccc(C(=O)c2ccc(C)cc2)cc1,11,98,11,-3,-1
Cc1ccc(F)cc1S(=O)(=O)N[C@@H]1CCN(C(=O)c2ccc(OC(C)C)cc2)C1,nt,nt,nt,2,nt
O=C(c1ccncc1)N1CC2(C1)[C@@H](c1ccccc1)[C@@H](CO)N2C(=O)c1ccncc1,nt,nt,15,nt,nt
CC1CCCC(C)N1C(=O)COC(=O)c1ccc(F)c(S(=O)(=O)N2CCOCC2)c1 (centres undefined),23*,105,5,10,0
C[C@H](CO)N1C[C@H](C)[C@H](CN(C)S(=O)(=O)c2cn(C)cn2)Oc2c(NS(=O)(=O)c3ccccc3)cccc2C1=O,nt,nt,47,-9,nt
COc1ccc2c3c(n(C)c2c1)[C@H](CO)N(C(=O)c1ccncc1)CC31CN(C)C1,nt,nt,9,nt,nt
COc1ccc(CCNC(=O)CSc2n[nH]c(C)c2[N+](=O)[O-])cc1OC,-10,96,52*,2,1
COC(=O)c1ccc(CNC(=O)CSc2nc3ccccc3[nH]2)cc1,3,101,79*,-2,1
COCCCN1C(=O)[C@@]2(Cc3ccccc31)c1ccccc1C(=O)N(Cc1ccccc1)[C@H]2c1ccc(CO)cc1,nt,nt,nt,-12,nt
Cc1noc(C)c1NC(=O)N[C@H]1CC[C@@H](CCNC(=O)C2CC2)O[C@H]1CO,nt,nt,7,1,nt
COC(=O)C(NC(=O)CCC(=O)NC(C(=O)OC)c1ccccc1)c1ccccc1 (centres undefined),-1,97,4,-4,-2
COc1ccc(CCN(C)C(=O)COc2cccc(-n3cnnn3)c2)cc1OC,11,88,83*,-13,4
Cc1ccc(NC(=O)C(C)N2C(=O)C3C4CC(C(Br)C4Br)C3C2=O)cc1 (centres undefined),32*,97,nt,-2,2
CN(C)CC(=O)N1[C@H](CO)[C@@H](c2ccccc2)C12CN(C(=O)C1CCCC1)C2,nt,nt,6,nt,nt
Cc1cc(NC(=O)c2ccc(S(=O)(=O)Nc3ccccc3)cc2)no1,27*,97,-5,-5,8
COC(=O)c1ccc2c(c1O)C(=O)c1ccccc1C2=O,-9,103,-20,4,-2
COc1cc2c(cc1OC)C(c1cccc([N+](=O)[O-])c1)NC(=O)C2 (centres undefined),14,96,70*,-4,0
COc1ccc(-c2nnc3sc(-c4ccco4)nn23)cc1OC,-10,96,59*,-4,0
